# Compound activity deposited in PubChem BioAssay by National Center for Advancing Translational Sciences (NCATS).
# This is a sample that favours compounds with a hit; in the whole collection about 0.9% have one here.
# TRb SRC2 PPI – TRbeta-SRC2 interaction inhibition | Potency, µM (top dose mostly 106 µM), for inactives: top-dose activity change, negative = inhibition, most hits filed as inhibitors | 280,000 compounds, 0.065% hits | P10828 | TRbeta-SRC2 peptide binding, fluorescence polarization; receptor liganded with 1 µM T3;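 further: plate controls were bound peptide for no effect and peptide without receptor for full effect; nearly all actives have a fitted effect of over 50% in size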
# Target sequence (P10828 whole entry, looked up): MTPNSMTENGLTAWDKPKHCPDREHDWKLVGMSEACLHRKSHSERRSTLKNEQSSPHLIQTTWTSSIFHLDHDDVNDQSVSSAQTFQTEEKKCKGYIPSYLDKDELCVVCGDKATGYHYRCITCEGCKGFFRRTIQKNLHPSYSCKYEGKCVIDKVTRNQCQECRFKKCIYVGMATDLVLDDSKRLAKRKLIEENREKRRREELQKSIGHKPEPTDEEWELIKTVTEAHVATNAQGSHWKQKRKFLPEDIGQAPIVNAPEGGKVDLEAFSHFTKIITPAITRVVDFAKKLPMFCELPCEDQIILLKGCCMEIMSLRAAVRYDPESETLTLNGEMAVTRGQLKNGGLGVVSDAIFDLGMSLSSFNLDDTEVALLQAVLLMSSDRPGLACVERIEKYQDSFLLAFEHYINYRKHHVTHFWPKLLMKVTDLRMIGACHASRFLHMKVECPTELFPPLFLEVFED
#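 Assay buffer: 20 mM Tris-HCl, 100 mM NaCl, 10% glycerol, 1 mM EDTA, 0.01% NP-40, 1 mM DTT, 1 uM T3, 5% DMSO; TRb LBD 0.6 uM, Texas Red SRC2 20 nM; FP after 5 hr.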
# APE1 inh – APE1 (human) endonuclease inhibition; P27695; recombinant APE1, TAMRA/BHQ-2 abasic DNA cleavage fluorescence; Potency, µM (top dose mostly 65.8 µM), without a hit: at the top dose activity change, negative = inhibition, hits mostly inhibitors; 350,000 compounds, 0.35% hits; AID 2517;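 further: plate controls were vehicle for no effect and reference inhibitor for full effect; nearly all actives have a fitted effect of over 55% in size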
# Target sequence (P27695 whole entry, looked up): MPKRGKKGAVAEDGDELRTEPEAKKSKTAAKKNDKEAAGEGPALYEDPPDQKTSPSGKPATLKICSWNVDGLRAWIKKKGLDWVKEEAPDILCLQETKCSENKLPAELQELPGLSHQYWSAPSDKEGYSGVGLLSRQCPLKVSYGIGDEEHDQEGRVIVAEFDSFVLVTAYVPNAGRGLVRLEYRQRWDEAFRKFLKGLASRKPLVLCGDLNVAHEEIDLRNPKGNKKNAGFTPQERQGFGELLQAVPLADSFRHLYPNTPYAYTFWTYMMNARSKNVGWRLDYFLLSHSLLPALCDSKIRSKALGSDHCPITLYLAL
#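 Quantitative HTS: incision of a TAMRA/BHQ-2 double-stranded substrate bearing a tetrahydrofuran abasic site by 0.75 nM APE1 raises fluorescence. Substrate 50 nM final, added after 15 min compound preincubation at room temperature; progress as third-minus-first kinetic read difference.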
# RECQ1 helicase – inhibitors of human RECQ1 DNA helicase; P46063; RECQ1 DNA unwinding, red fluorescence kinetic read; Potency, µM (series often up to 57.3 µM), without a hit: top-dose activity, negative = inhibition, actives largely listed as inhibitors; 240,000 compounds, 0.54% hits; AID 2549;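 further: plate controls were vehicle for no effect and no enzyme for full effect; nearly all actives have a fitted effect of over 30% in size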
#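 50 nM RECQ1T1 preincubated 15 min with compound in Tris pH 8.0 buffer with MgCl2, DTT, Tween-20 and 2.5 ug/ml poly(dI-dC); started with 200 nM TAMRA/BHQ-2 forked duplex and 2 mM ATP. Unwinding read as fluorescence (525/598 nm), two reads 2 h apart.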
# BLM inh – inhibitors of human Bloom syndrome helicase BLM; 350,000 compounds, 0.2% hits; Potency, µM (top dose mostly 56.1 µM), for the others: at the top dose activity change, negative = inhibition, most hits filed as inhibitors; AID 2528; recombinant BLM DNA unwinding, fluorescence dequenching;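 further: plate controls were vehicle for no effect and no enzyme for full effect; nearly all actives have a fitted effect of over 35% in size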
# TR SRC2 fluor cs – Texas Red fluorescence interference in TRb-SRC2 counter-screen; 280,000 compounds, 0.29% hits; Potency, µM (doses to about 106 µM), inactives show at the top dose fluorescence change, negative = quenching; TRb/SRC2 Texas Red total fluorescence interference; AID 1479; active means well fitted curve in either direction with a large enough effect; inconclusive means small, poorly fitted or top-dose-only effect
#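 Human TRβ ligand-binding domain (0.6 uM) and Texas Red SRC2 peptide (20 nM) in Tris buffer with 1 uM T3 and 5% DMSO were incubated with pinned compound for 5 hr at ambient temperature. Total fluorescence was computed as S + 2P (555/632 nm).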
# RGS12 GoLoco inh – inhibitors of human Gai1-RGS12 GoLoco interaction (red fluorophore); P63096; Gai1:RGS12 GoLoco peptide FP, rhodamine, 10 min; Potency, µM (series often up to 61.6 µM), inactives show top-dose activity, negative = inhibition, most hits filed as inhibitors; 230,000 compounds, 0.44% hits; active means well fitted inhibition curve with a large enough effect, not every such curve was filed as active; inactive means no such curve, though single readings can be large or run the other way; further: nearly all actives have a fitted effect of over 30% in size
# An asterisk follows results filed as active; i = inactive; ? = inconclusive; . = no result given; [ ] = another dose, or the depositor's remark. Unless noted, the call rests on the fitted dose curve; in most records, active means well fitted curve in the direction sought with a large enough effect; inconclusive means small, poorly fitted or top-dose-only effect, or another doubt; inactive means no such curve, though single readings can be large; an effect the other way counts as inactive or inconclusive. Unless noted, on the % scale 0 is the no-effect control and ±100 the full control effect; potency means the concentration at half of the fitted maximal effect.
SMILES,TRb SRC2 PPI,APE1 inh,RECQ1 helicase,BLM inh,TR SRC2 fluor cs,RGS12 GoLoco inh
CC1(C)CC(N2CCOCC2)=CC(=[N+]2CCOCC2)C1,0%,0%,0%,-1%,-3%,-36%
O=C(Cl)c1cc(Cl)cc(Cl)c1,5%[201 µM],.,.,.,-1%[201 µM],.
CC(=O)c1ccccc1NS(=O)(=O)c1cccc2nonc12,.,-8%,.,-2%,.,.
COc1cc(CC(=O)OCC(=O)Nc2cc([N+](=O)[O-])ccc2F)cc(OC)c1OC,-26%[53 µM],0%,-5%,5%,1000µM*[quencher],-16%
Cc1ccc(NC(=O)Cc2coc3ccc(C(C)C)cc23)cc1Cl,-28%[53 µM],.,.,-12%,0.16µM*[quencher],.
O=C1/C(=C/c2ccc(O)c(O)c2)SC(=S)N1Nc1ccccc1,22%,70%,14µM*,?,10%,265%
CCOc1cc(CNS(=O)(=O)c2ccc3c(c2)CC(=O)N3C)cc(OCC)c1OCC,-12%,28%,.,-1%,18µM*[quencher],.
CCN(CC)C(=O)CSc1nc2ccc(NC(=O)CSc3nnc(N)s3)cc2s1,-3%,?,?,-20%,-5%,27%
CCc1ccc(S(=O)(=O)Nc2cc(SCC(=O)O)c(O)c3ccccc23)cc1,-1%,1%,-6%,18µM*,-6%,8%
CCOc1ccc(C(=O)N/N=C/c2cc(Cl)ccc2[N+](=O)[O-])cc1,-7%,5%,-2%,11µM*,0%,11%
NC[C@H]1O[C@H](O[C@H]2[C@H](O)[C@@H](O[C@H]3O[C@H](CO)[C@@H](O)[C@H](N)[C@H]3O)[C@H](N)C[C@@H]2N)[C@H](O)[C@@H](O)[C@@H]1O,.,-2%[21 µM],.,.,.,.
CCn1c(C)[n+](Cc2ccccc2)c2ccc(C(=O)OC)cc21,1%,6%,5%,-8%,-1%,1.3µM*
O=C(Cn1c(=O)c2ccccc2n2nncc12)Nc1cccc(F)c1,-2%,.,.,-4%,-1%,.
O=[N+]([O-])c1cccc2c(S(=O)(=O)N3CCCCC3)cccc12,.,45%,.,-10%,.,.
O=S(=O)(c1ccc(NC(=S)NN=C2CCCCC2)cc1)N1CCOCC1,3%,35µM*,0%,-5%,-1%,14%
CN(C)c1ccc(C(=O)/C=C/c2ccc(Br)cc2)cc1,-4%,2%,i,-4%,0%,-4%
CCOc1ccccc1NC(=O)c1ccc(OCC)c([N+](=O)[O-])c1,-1%[53 µM],2%,0%,-1%,-1%[53 µM],2%
COc1cc(C)cc(C(=O)O)c1C1=C(O)c2cccc(O)c2C(=O)C1=O,-4%,35µM*,?,-11%,-6%,-1%
O=C(O)c1ccccc1C1=Nc2ccc(O)cc2Oc2cc(O)ccc21,-13%,-5%,-2%,-3%,0%,25µM*
Cc1cc(N/N=C/c2ccc(O)cc2)nc(NS(=O)(=O)c2ccccc2)n1,-2%,10µM*,-1%,2%,-13%,1%
COc1ccc(C(=O)OCC[N+]2(C)CCCCC2)cc1,2%,7%,-5%,-1%,-1%,13µM*
CC(C)CCOc1ccc(C2N=C(N)Nc3nc4ccccc4n32)cc1 (stereo unspecified),-16%,.,.,-3%,40µM*[quencher],.
CN1CC(=O)NC1=N,.,0%,.,.,.,.
C/C(=C\C(=O)c1ccccc1)Nc1ccc(O)cc1,?,-8%,-10%,-12%,-15%,-4%
CCNc1cc(O)ccc1C,-11%,47%,28µM*,.,18%,-24%
SMILES,TRb SRC2 PPI,APE1 inh,RECQ1 helicase,BLM inh,TR SRC2 fluor cs,RGS12 GoLoco inh
Cc1c2oc3c(C)ccc(C(=O)N[C@@H]4C(=O)N[C@@H](C(C)C)C(=O)N5CCC[C@@H]5C(=O)N(C)CC(=O)N(C)[C@@H](C(C)C)C(=O)O[C@H]4C)c3nc-2c(C(=O)N[C@@H]2C(=O)N[C@@H](C(C)C)C(=O)N3CCC[C@@H]3C(=O)N(C)CC(=O)N(C)[C@@H](C(C)C)C(=O)O[C@H]2C)c(N)c1=O,-13%,?,2.8µM*,-18%,-2%,7%
Cc1ccc(-c2noc(CSc3nnc(C)n3-c3ccc(C)cc3)n2)cc1,-25%[53 µM],.,.,-7%,0.11µM*[quencher],.
COc1cc(N)c(Cl)cc1C(=O)OCCCN1CCCCC1,5%,-2%,2%,-10%,-1%,13%
Cc1cccn2c(=O)c3cc(S(=O)(=O)c4ccccc4)c(=N)n(Cc4ccco4)c3nc12,-5%,-1%,i,28µM*,-1%,12%
O=C(O)C1Cc2c([nH]c3ccccc23)C(c2coc3ccccc3c2=O)N1 (stereo unspecified),5%,3%,-11%,-3%,0%,3%
COC(=O)c1c(C)cc(OC)cc1O,-7%,-8%,-10%,5%,-5%,6%
COc1ccc(CCNc2nc(SCc3ccc(F)cc3)nc3ccccc23)cc1OC,8%,.,.,2%,3%,.
O=C(COC(=O)c1ccc(Cl)nc1)NCc1ccco1,-5%,22%,0%,-1%,0%,-2%
Cc1ccccc1-n1sc2cc(F)ccc2c1=O,-4%,0%,-2%,1%,-1%,28µM*
O=C(COC(=O)c1ccccc1)Nc1ncc([N+](=O)[O-])s1,.,3.4µM*,.,.,.,.
Cc1ccc(C(OCC(C)(C)C[N+](C)(C)C)c2ccccc2)cc1 (stereo unspecified),-5%,6%,-9%,0%,1%,8.9µM*
Cc1cc2ccccc2n1CCNC(=O)C(C)Oc1ccccc1 (stereo unspecified),50µM*,-6%,i,-10%,?,14%
Nc1c(N=Nc2ccc(-c3ccc(N=Nc4cc(S(=O)(=O)O)c5ccccc5c4N)cc3)cc2)cc(S(=O)(=O)O)c2ccccc12,?,32µM*,10µM*,4µM*,?,238%
O=C(O)c1ccc(-n2cccc2/C=C2/SC(=O)N(CC(=O)N3CCCC3)C2=O)cc1,.,3.4µM*,.,-6%,.,.
Cc1ccc(N=Nc2c(O)c(S(=O)(=O)O)cc3cc(S(=O)(=O)O)ccc23)c(C)c1,.,.,.,.,.,35%[14.2 µM]
O=C(CCN1C(=O)/C(=C/c2ccco2)SC1=S)Nc1ccc(C(=O)O)c(O)c1,.,21µM*,.,-8%,.,.
O=C1NC(=S)N/C1=C/c1ccc(-c2c(Br)cc([N+](=O)[O-])cc2Br)o1,-3%,-11%,-29%,-15%,-3%,-30%
CC(C)(C)n1ncc2c(=O)n(Cc3cccc(F)c3)cnc21,.,1%,.,.,.,.
O=c1n(CCO)c(=O)n(CCO)c(=O)n1CCO,0%[201 µM],.,.,.,-4%[201 µM],.
